From ChEMBL document CHEMBL4513216, “Probing the Open Global Health Chemical Diversity Library for Multistage-Active Starting Points for Next-Generation Antimalarials” (ACS Infect Dis, 2020)
In all, about 69,000 compounds went through this assay and about 8,600 (12%) showed an effect of 50% or more. The entries come from a sample that favours strong results as a whole.

system: Plasmodium berghei; test: Screen against P. berghei liver stage (PbLuc), transformed with Luciferase, at 10uM; format: functional, HepG2; conditions: tested at 10 uM

| Structure (SMILES) | INHIBITION [%] |
| --- | --- |
| CCN1CCCc2cc(CN3CCc4nc(C)[nH]c(=O)c4C3)ccc21 | 15.1 |
| CCS(=O)(=O)N1CC[C@H]2OCC[C@@]2(c2nnc(C)o2)C1 | 34.6 |
| c1ccc(N2CCOC3(CCCN(c4ncccn4)C3)C2)nc1 (stereo unspecified) | 76.5 |
| O=C(c1cc(C2CC2)n[nH]1)N1C[C@H]2CC[C@](O)(c3ccccc3F)[C@H]2C1 | -16.56 |
| CC(=O)N1CCCC1c1cc(N2CCN(C3CCCC3)CC2)cc(C)n1 (stereo unspecified) | 34.5 |
| COc1cccc(CC(=O)N2CC[C@H]3[C@@H]2CCC(=O)N3C)c1 | -3.51 |
| COc1ccc(CN2CCOC3(CCCN(c4nnc(C)o4)C3)C2)cc1 (stereo unspecified) | 31.8 |
| c1ccc(COC[C@H]2CC[C@H]3[C@H](CCN3Cc3cccs3)O2)nc1 | 49.7 |
| Cc1cnn(C2CCCN(C(=O)c3cc(Cl)c4c(c3)OCO4)C2)c1 (stereo unspecified) | 37.9 |
| COc1ccc(N)c(N2CCN(C(C)=O)CC2)n1 | 42.3 |
| CC(C)c1nnc2n1CCN(C(=O)c1ccnc(-n3ccnc3)c1)C2 | 31.2 |
| CS(=O)(=O)N1CC2(CCN(C3CCCCC3)CC2)Cc2ccccc21 | 32.5 |
| NC(=O)NCCC(=O)NCc1nn(-c2ccccc2)c2c1CCC2 | 15.115 |
| CCC(=O)c1ccc(OCC(=O)NC(C)Cc2cc(C)n[nH]2)cc1 (stereo unspecified) | 27.6 |
| O=C(NCC1CCC2(CC1)OCCO2)c1ccncc1F | 57.7 |
| O=C(Nc1ccc(OCc2cccc(F)c2)c(F)c1)C1COCCO1 (stereo unspecified) | 78.4 |
| CCNc1cc2c(nn1)CCN(C(=O)c1cccnc1N(C)C)C2 | 17.05 |
| CCc1noc(C2CCCCN2C(=O)c2cccs2)n1 (stereo unspecified) | 9.32 |
| CC(=O)N1CC2(CCN(C(=O)N(C)C)CC2)c2cc(C)ccc21 | 37.8 |
| CN(Cc1cnn(C)c1)C(=O)Cn1c(CS(C)(=O)=O)nc2ccccc21 | -7.11 |
| CC(=O)N1CCN(C(=O)C2CCN(c3cccnn3)C2)CC1 (stereo unspecified) | -8.12 |
| CNc1cccc(C2CCCN(C(=O)c3cscn3)C2)n1 (stereo unspecified) | 51.5 |

| Structure (SMILES) | INHIBITION [%] |
| --- | --- |
| Cc1ccc(CNC(=O)CN2CCOC(Cn3cncn3)C2)s1 (stereo unspecified) | 5.03 |
| Cc1cc(-c2cnc(N3CCCC(C)C3)nc2C(C)C)on1 (stereo unspecified) | 26.3 |
| COc1ccccc1C(=O)Nc1c(F)c(C(=O)NC2CCCC2)nn1C | 4.48 |
| COc1ccc(CC(=O)N2CCCCC2Cn2cccn2)cc1 (stereo unspecified) | -8.11 |
| COCCCN1CC2(CCN(C(=O)c3ncc(F)cc3F)CC2)CC1=O | 58.1 |
| Cc1nnc(NC(=O)NC(C)Cn2cccn2)s1 (stereo unspecified) | -21.9 |
| CC(=O)NCC(=O)N1Cc2cc(C#N)ccc2C1c1cnco1 (stereo unspecified) | 65.9 |
| Cc1ccc(CN2CC[C@@H](O)[C@@H]2Cc2ccccc2)o1 | 42.3 |
| Cc1cc(F)cc(S(=O)(=O)Nc2ccn(CCCC#N)n2)c1 | 26 |
| NC(=O)c1cc(-c2cccc(C(=O)O)c2)cs1 | 29.8 |
| Cc1occc1C(=O)N1C[C@@H](C(=O)NCc2ccco2)C[C@H]2OCC[C@H]21 | 32.2 |
| c1cnc(-c2nc(CNC3CCc4ncnn4C3)cs2)nc1 (stereo unspecified) | -25.75 |
| CC/C=C(/C)C(=O)NS(=O)(=O)c1ccc(C#N)cc1C(F)(F)F | -7.53 |
| CCC(=O)N1CCC(NC(=O)c2cccc(-n3ccnc3)c2)C1 (stereo unspecified) | 2.43 |
| CC(C)C(=O)Nc1cc(C(C)(C)C)nn1-c1ccccn1 | -6.94 |
| CCc1nc(C2CCCN2Cc2nccn2CC(F)(F)F)no1 (stereo unspecified) | 28.8 |
| CC1=Nc2c(c(=O)[nH]n2C(C)C)C(c2ccc(F)c(F)c2)S1 (stereo unspecified) | -3.95 |
| COCC(=O)N1CCCC2(CCN(CCN3CCCC3)CC2)C1 | -12.1 |
| Cc1cccc(CO[C@@H]2CC[C@H]3[C@H]2OCCN3Cc2nccs2)n1 | -44.2 |
| CC(C)(N)C(=O)N1CCC(c2nccnc2Oc2ccccc2F)CC1 | 63.4 |
| Cc1nc(CNC(=O)Nc2cc(F)ccc2N2CCN(C)CC2)no1 | 52.7 |
| CCC(=O)NCC(CC)Oc1cccc(F)c1 (stereo unspecified) | 23 |

| Structure (SMILES) | INHIBITION [%] |
| --- | --- |
| CCN(CC)CCN1CCO[C@H]2[C@@H](OCc3ccncc3)CC[C@@H]21 | 29 |
| CNc1ncc(C(=O)N2CCC3(CC2)Nc2ccccc2NC3=O)cn1 | 27.6 |
| CC(NCc1cccc(Cl)c1)c1ccc(OCC(=O)NC2CC2)cc1 (stereo unspecified) | 13.3 |
| O=C(CC1CN(Cc2ccccc2)CCO1)Nc1ccsc1 (stereo unspecified) | 31.3 |
| CCc1cnc(CNC(=O)NCCc2ccc(O)cc2)s1 | 71.1 |
| c1cnc2[nH]c(C3CCCC3)c(CN3CCOCC3)c2c1 | 33.7 |
| CN(Cc1ccsc1)C(=O)CS(=O)(=O)Cc1ccc(Cl)c(Cl)c1 | 9.32 |
| CCC(NC(=O)CCCN1CCCCC1)c1cn2cccnc2n1 (stereo unspecified) | 37.7 |
| COc1ccccc1OCc1cc(C(=O)N2C[C@@H](C)O[C@@H](C)C2)n[nH]1 | -16 |
| Cc1nn(C)cc1Cn1c(=O)ccc2ccccc21 | 33 |
| Cc1ccc(C(=O)N2CCc3c(CN4CCCC4)nn(C)c3C2)cc1C | 44.3 |
| COCCNC(=O)C(C)N1CCN(C)CC1 (stereo unspecified) | 4.41 |
| CC(O)CNC(=O)CCc1nc2ncccc2[nH]1 (stereo unspecified) | 26.6 |
| COCCNC(=O)[C@@H]1CC[C@@H]2[C@@H](CCN2Cc2cnn(C)c2)O1 | 7.11 |
| N#Cc1ccc(N2CCCC(CO)(CCOc3ccccc3)C2)nc1 (stereo unspecified) | 59.1 |
| Cn1ccc2ccc(C(=O)N3CCN(C(=O)N4CCOCC4)CC3)cc21 | 40.1 |
| COCCC(=O)N1C[C@H]2CCC[C@@]2(COC)C1 | 24.6 |
| COc1ccc(C)cc1-n1ccc(C(=O)NCC2CCCOC2)n1 (stereo unspecified) | 17.3 |
| COc1ccc(-c2cn3c(n2)CO[C@@H](CNCc2ccccn2)C3)cc1 | 66.9 |
| O=S(=O)(c1ccccc1)N1CCC2(CCCN2Cc2ccc(Cl)cc2)C1 (stereo unspecified) | 91.7 |
| CNC(=O)[C@@H]1C[C@@H](NC(=O)Cc2nonc2C)CN1Cc1sccc1C | 51.5 |
| Nc1nccnc1C1CN(C(=O)COc2cccnc2)CCO1 (stereo unspecified) | -50.3 |

| Structure (SMILES) | INHIBITION [%] |
| --- | --- |
| CN(Cc1ccccc1)CC(O)Cn1cnc2cc(F)ccc2c1=O (stereo unspecified) | -8.7 |
| COC(=O)c1cccc(S(=O)(=O)NCc2cccnc2N(C)C)c1 | 13.3 |
| Cc1nnn2c1COC(CNCc1ccccn1)C2 (stereo unspecified) | 39.3 |
| CN1CCN(C)C(c2nnc3ccc(C(=O)N4CCOCC4)cn23)C1 (stereo unspecified) | 8.03 |
| Cc1n[nH]c(C2CN(C(=O)c3cc(C4CC4)on3)CCO2)n1 (stereo unspecified) | 49.2 |
| O=C(C[S+]([O-])Cc1cccc(F)c1)NC1CCCC1 (stereo unspecified) | 54.4 |
| Cc1ncsc1C(=O)N1CCN(Cc2ccccc2)CC1C (stereo unspecified) | 23.8 |
| CC1CCN(C(=O)CSCCN2CCOCC2)CC1 | 85.6 |
| CCn1nc(C)c(CN(CCOC)Cc2ccccn2)c1C | 4.12 |
| CC(=O)NCCNC(=O)NCC1Cc2ccccc2O1 (stereo unspecified) | 1.56 |
| Cc1nn(C)c(C)c1OCC(=O)NCC(O)c1ccco1 (stereo unspecified) | 40.6 |
| O=C(c1ccco1)N1CCO[C@@H]2CN(c3ccccn3)CC[C@@H]2C1 | -26.5 |
| COCc1ccccc1C(=O)OCc1noc(C)n1 | 9.63 |
| N#Cc1cccc(CN2Cc3nccn3CC(CN3CCCC3)C2)c1 (stereo unspecified) | -13 |
| CN(Cc1ccccc1)CC1(O)CCCN(CCC2CCCCC2)C1=O (stereo unspecified) | 63.7 |
| CCc1noc(CS(=O)(=O)CC(=O)N2c3ccccc3CC2C)n1 (stereo unspecified) | -21 |
| COc1ccc(-c2noc(CNC(C)Cn3cccn3)n2)c(OC)c1 (stereo unspecified) | 53.8 |
| CC(C)N(CC(=O)Nc1cccc(C(=O)N(C)C)c1)C1CC1 | -0.614 |
| Cc1nn(C)c(Cl)c1C1CCCN1CC(=O)Nc1cccnc1 (stereo unspecified) | 21.6 |
| Cc1ccc(C(=O)N2C[C@@H]3CCCO[C@@H]3[C@H](N3CCCC3)C2)cn1 | 30.5 |
| CCNc1ccnc(N2Cc3cnn(Cc4ccc(F)cc4)c3C2)n1 | 78.4 |
| Clc1cccc(C2CCN(c3ncnc4c3CCNC4)C2)c1 (stereo unspecified) | 83 |

| Structure (SMILES) | INHIBITION [%] |
| --- | --- |
| CNC(=O)N1CC[C@@H]2CN(CCc3cccc(OC)c3)S(=O)(=O)[C@@H]2CC1 | 8.31 |
| Cn1ccc2c(C(=O)NCCCN3CCOCC3)cccc21 | 22.2 |
| CCn1c(CN2CCC(O)(c3ccc4c(c3)OCO4)CC2)cnc1SC | 34.15 |
| C[C@H](O)c1cnn(-c2ccccc2)c1 | -13.1 |
| Cn1cc(C(=O)NCc2cncc3c2CCN(c2ccccn2)C3)cn1 | 34 |
| O[C@@H]1CC(CNCc2cccc(Cl)c2)(COc2cccnc2)C[C@@H]1O (stereo partly specified) | 37.4 |
| COc1ccc(CC(=O)N2CCCC(n3cc(C)cn3)C2)c(OC)c1 (stereo unspecified) | 7.08 |
| CSCC(=O)Nc1ncn(Cc2cccc(Br)c2)n1 | 69.3 |
| CCn1c(C)nnc1CN(C)C1CCN(CCCSC)C1 (stereo unspecified) | -69.3 |
| CC(=O)N1CCN(c2cncc(C3CCNCC3)n2)CC1 | 16.5 |
| CN(CCO)C1CCN(c2ncc3c(n2)CCN3c2ccccc2)CC1 | 22.3 |
| CCCc1nc(N2Cc3cnn(Cc4ccc(F)cc4)c3C2)no1 | 26.1 |
| CCn1cc(-c2n[nH]c(=O)n2-c2ccc(OC)c(OC)c2)c(C)n1 | 41.4 |
| CNC(=O)[C@H]1C[C@@H]2CN(C(=O)c3occc3C)C[C@@H]2N1S(C)(=O)=O | -0.371 |
| Cc1ncoc1C(=O)N1C[C@H]2CCC[C@@]2(COCC2CCOCC2)C1 | 44.4 |
| O=c1[nH]c(N2CCN(C3CC3)CC2)nc2c1cnn2-c1ccccc1 | 24.7 |
| NC(=O)CN1CCC(C(=O)NCCn2cc(Cl)cn2)CC1 | 61 |
| COc1cccc(C(=O)NC(CC(=O)O)c2cccs2)c1OC (stereo unspecified) | -7.31 |
